Results filed as inconclusive are left out. A number with no mark means an inactive call. The source made the active and inactive calls. Calls follow the shape of the dose curve; as a rule, active = well fitted inhibition curve with a large enough effect; inconclusive = small, poorly fitted or top-dose-only effect; inactive = no such curve, though single readings can be large or run the other way. Square brackets hold non-standard residues; d marks the D form. Peptide text beside a SMILES is read from it. * marks the point of attachment. Cbz = O=C(OCc1ccccc1)*; Nva = CCC[CH](N)C(=O)O
Each compound was assayed on zebrafish Abcb4 (ABCB1 homolog) (assay: qHTS for characterization and localization of zebrafish homologs of the human ABCB1 multidrug transporter: ABCB4 transfected cells). Details: CellTiter-Glo viability luminescence, 72 h; series mostly up to 46.1 µM; activity change, negative = inhibition: at the top concentration.
From the text: The zebrafish has emerged as a potential model to study the blood-brain barrier (BBB) given its similarities with mammalian systems. However, little information has been available with regard to homologous ATP-binding cassette transporters expressed at the zebrafish BBB. Two transporters that are highly expressed at the human BBB are P-glycoprotein (P-gp, encoded by the ABCB1 gene) and ABCG2 (encoded by the ABCG2 gene). In this study, we focus on characterization of P-gp homologs in the zebrafish, which has two genes that are homologous to human ABCB1 - abcb4 and abcb5. We generated stably-transfected cell lines to determine their substrate specificities. […] Zebrafish abcb4 also colocalized with claudin 5 expression in brain endothelial cells.
A high-throughput screen was performed as previously described on empty vector transfected cells, P-gp-overexpressing MDR-19 cells and cells transfected with full-length zebrafish abcb4 (ZF Abcb4) or abcb5 (ZF Abcb5). Briefly, cells were plated into 1536-well plates at a density of 500 cells/well in 5 uL media. P-gp substrate compounds (approximately 90) selected from our previous study were then added at varying concentrations using a 1536-head pin tool (Kalypsis, San Diego, CA) and plates were incubated at 37C in 5% CO2 for 72 h. CellTiter-Glo reagent (Promega) was dispensed into the wells, incubated for 5 min and luminescence was read on a ViewLux instrument (Perkin-Elmer).
Cytotoxic compounds were defined as those that yielded a curve class of -1.1, -1.2, -2.1, -2.2, -2.3, or -2.4, a maximum response of >50% and an AC50 of < 10 uM. All compounds from screening analysis were tested in Vector (empty vector control), MDR-19 (P-gp overexpressing), zebrafish abcb4 (ZF Abcb4) and abcb5 (ZF Abcb5) expression cell lines.
1. Tobie D Lee, Olivia W Lee, Kyle R Brimacombe, Lu Chen, Rajarshi Guha, Sabrina Lusvarghi, Bethilehem G Tebase, Carleen Klumpp-Thomas, Robert W Robey, Suresh V Ambudkar, Min Shen, Michael M Gottesman, Matthew D Hall. A High-Throughput Screen of a Library of Therapeutics Identifies Cytotoxic Substrates of P-glycoprotein. Mol Pharmacol. 2019, Nov;96(5):629-640.

Compound | activity change, negative = inhibition | Potency
CCn1c(-c2nonc2N)nc2c(C#CC(C)(C)O)ncc(OC[C@H]3CCCNC3)c21 | -13.4% | 
CC(=O)O[C@@H]1C[C@H](O)[C@@]23CO[C@@H](O)C1(C)[C@@H]2C[C@@H](O)[C@]1(C)[C@@H]3C(=O)[C@H](OC(C)=O)[C@@]2(C)[C@H](c3ccoc3)C[C@H]3O[C@]321 |  | 2.96 µM (active)
COc1cc(N2CCC(O)CC2)ccc1Nc1nc(Nc2ccccc2S(=O)(=O)C(C)C)c2[nH]cnc2n1 | -13.2% | 
N=C(N)c1ccc(OCCCCCOc2ccc(C(=N)N)cc2)cc1 | -22.7% | 
CC1(C)CC(NC(=O)C(=O)Nc2ccc(Br)cc2)CC(C)(C)N1 | -3.92% | 
CC[n+]1c(-c2ccccc2)c2cc(N)ccc2c2ccc(N)cc21 | -14% | 
CCCC(C=O)NC(=O)C(CC(C)C)NC(=O)C(CC(C)C)NC(=O)OCc1ccccc1 (stereo not drawn) (Cbz-Leu-Leu-[Nva]-aldehyde; configuration not given here) |  | 3.72 µM (active)
CCN1CCN(Cc2ccc(NC(=O)Nc3ccc(Oc4cc(NC)ncn4)cc3)cc2C(F)(F)F)CC1 | 3.35% | 
C=CCn1c(=O)c2cnc(Nc3ccc(N4CCN(C)CC4)cc3)nc2n1-c1cccc(C(C)(C)O)n1 |  | 4.18 µM (active)
O=C(NC1CCNCC1)c1[nH]ncc1NC(=O)c1c(Cl)cccc1Cl | 0% | 
C[C@@H]1O[C@@H](O[C@H]2[C@H](O)[C@@H](O)[C@H](O[C@H]3[C@H](O[C@H]4CC[C@@]5(C)C(=CC[C@@H]6C5CC[C@]5(C)[C@@H]7[C@H](C[C@@H]65)O[C@]5(CC[C@@](C)(CO[C@@H]6O[C@H](CO)[C@@H](O)[C@H](O)[C@H]6O)O5)[C@H]7C)C4)O[C@H](CO)[C@@H](O)[C@@H]3O)O[C@@H]2CO)[C@H](O)[C@H](O)[C@H]1O (stereo not given in full) | -18.3% [at 15.2 µM] | 
CCC(C)C(=O)OC1CC(O)C23C4OCC5(C(O)CC2C1(C)C(O)O4)C3C(=O)C(O)C1(C)C(O)(c2ccoc2)CC2OC251 (stereo not given) | 3.68% [at 15.2 µM] | 
CC(C)(C)c1cnc(CSc2cnc(NC(=O)C3CCNCC3)s2)o1 |  | 38.2 µM (active)
CC(C)C[C@@H](C=O)NC(=O)[C@H](CC(C)C)NC(=O)[C@H](CC(C)C)NC(=O)OCc1ccccc1 (Cbz-Leu-Leu-Leu-aldehyde) |  | 2.96 µM (active)
Cc1cc(N)c2ccccc2[n+]1CCCCCCCCCC[n+]1c(C)cc(N)c2ccccc21 | 3.65% | 
CC1(C)CC[C@]2(C(=O)OC3OC(CO)C(O)C(O)C3O)CC[C@]3(C)C(=CCC4[C@@]5(C)CC[C@H](OC6OC(C(=O)O)C(O)C(O)C6O)C(CO)(CO)C5CC[C@]43C)[C@@H]2C1 (stereo not given in full) | 4.01% [at 15.2 µM] | 
C#CCN(Cc1cc2c(=O)n(C)c(CN3CCN(C)CC3)nc2cc1Cl)c1ccc(C(=O)NCc2cccnc2)cc1 | -12.2% | 
C[C@@H]1O[C@@H](O[C@H]2[C@@H](OC(=O)[C@]34CCC(C)(C)CC3C3=CCC5[C@@]6(C)C[C@H](O)[C@H](O[C@@H]7O[C@H](CO)[C@@H](O)[C@H](O)[C@H]7O[C@@H]7OC[C@@H](O)[C@H](O)[C@H]7O)[C@@](C)(C(=O)O)C6CC[C@@]5(C)[C@]3(C)CC4)OC[C@H](O)[C@@H]2O)[C@H](O)[C@H](O)[C@H]1O[C@@H]1OC[C@@H](O)[C@H](O)[C@H]1O (stereo not given in full) | -5.3% [at 8.96 µM] | 
C[C@@]12O[C@@H](C[C@]1(O)CO)n1c3ccccc3c3c4c(c5c6ccccc6n2c5c31)CNC4=O |  | 5.26 µM (active)
Cc1[nH]c2ccccc2c1CCNCc1ccc(/C=C/C(=O)NO)cc1 |  | 2.96 µM (active)

Compound | activity change, negative = inhibition | Potency
CC(NCc1ccc2c(c1)nc(NC(=O)c1ccc(-c3cn[nH]c3)s1)n2CC(C)(C)O)C(C)(C)C (stereo not given) |  | 6.62 µM (active)
O=C(NC1CC1)c1cccc(-c2ccc3c(NC(=O)C4CC4)n[nH]c3c2)c1 | -11.5% | 
Cc1ccc(C(=O)N(CCCN)C(c2nc3cc(Cl)ccc3c(=O)n2Cc2ccccc2)C(C)C)cc1 (stereo not given) |  | 20.9 µM (active)
CO[C@H]1/C=C/C=C/C=C/C[C@H](OC(=O)[C@@H](C)NC(=O)C2CCCCC2)[C@H](C)[C@@H](O)/C(C)=C/CCc2cc(O)cc(c2)NC(=O)C1 | -15.5% [at 15.2 µM] | 
COc1ccc(CC2C(=O)NC(C)C(=O)N(C)C3Cc4ccc(cc4)Oc4cc(ccc4OC4OC(CO)C(O)C(O)C4O)CC(C(=O)NC(C)C(=O)NC(C)C(=O)N2C)N(C)C3=O)cc1 (stereo not given) | -18.4% [at 15.2 µM] | 
CC[C@@]1([C@@H]2O[C@@H]([C@H]3O[C@@](O)(CO)[C@H](C)C[C@@H]3C)C[C@@H]2C)CC[C@H]([C@]2(C)CC[C@]3(C[C@H](O)[C@@H](C)[C@@H]([C@@H](C)[C@@H](OC)[C@H](C)C(=O)O)O3)O2)O1 |  | 1.05 µM (active)
CC(C)C[C@H](NC(=O)[C@H](CCc1ccccc1)NC(=O)CN1CCOCC1)C(=O)N[C@@H](Cc1ccccc1)C(=O)N[C@@H](CC(C)C)C(=O)[C@@]1(C)CO1 |  | 2.35 µM (active)
COC[C@H](NC(=O)c1cnc(C)s1)C(=O)N[C@@H](COC)C(=O)N[C@@H](Cc1ccccc1)C(=O)[C@@]1(C)CO1 |  | 0.935 µM (active)
C=C1CO[C@@]2(O[C@H]3CC4C5CC=C6C[C@@H](O)C[C@@H](O[C@@H]7OC[C@H](O)[C@H](O[C@@H]8OC[C@@H](O)[C@H](O)[C@H]8O)[C@H]7O[C@@H]7O[C@@H](C)[C@H](OC(C)=O)[C@@H](OC(C)=O)[C@H]7OC(C)=O)[C@]6(C)C5CC[C@]4(C)[C@@H]3[C@@H]2C)[C@@H](O)[C@H]1OC1OC(C)C(O)C(O)C1O (stereo not given in full) | 4.44% [at 8.96 µM] | 
CN(C)C1CCN(C(=O)c2ccc(NC(=O)Nc3nc(N4CCOCC4)nc(N4CCOCC4)n3)cc2)CC1 | -13.5% | 
CCS(=O)(=O)c1cccc(-c2cc(C(=O)NC3CCN(C)CC3)c(C)c3[nH]c4ncc(C)cc4c23)c1 | 0.87% | 
COc1cc2c(NC3CCN(C(C)C)CC3)nc(N3CCCN(C)CC3)nc2cc1OCCCN1CCCC1 | -9.68% | 
CCc1cccc(CC)c1NC(=O)N1Cc2[nH]nc(NC(=O)c3ccc(N4CCN(C)CC4)cc3)c2C1 | 2.17% | 
CCc1c(O)cc(O)c(C(=O)c2ccc(OCCN3CCOCC3)c(OC)c2)c1CC(=O)N(CCOC)CCOC | -0.0218% | 
CC(C)C[C@H](NC(=O)[C@@H](NC(=O)c1cccc(-c2ccccc2)n1)[C@@H](C)O)B(O)O |  | 0.662 µM (active)
COCCn1c2c([n+](Cc3cnccn3)c1C)C(=O)c1ccccc1C2=O | -7.01% | 
Cc1nc(Nc2n[nH]c3c2CN(C(=O)N[C@H](CN(C)C)c2ccccc2)C3(C)C)c2sccc2n1 | -30.3% | 
COc1cc2ncn(-c3cc(OCc4ccccc4C(F)(F)F)c(C(N)=O)s3)c2cc1OC |  | 19.1 µM (active)
COC(C(=O)N1Cc2[nH]nc(NC(=O)c3ccc(N4CCN(C)CC4)cc3)c2C1)c1ccccc1 (stereo not given) | -3.58% | 
CN(C)c1ccc(C(=C2C=CC(=[N+](C)C)C=C2)c2ccc(N(C)C)cc2)cc1 |  | 13.2 µM (active)

— PubChem BioAssay AID1508635 (National Center for Advancing Translational Sciences (NCATS), 2021)
